From PubChem BioAssay (NCI)
Compounds without any hit were thinned out: in the full panel of roughly 83,000, 20% have a hit.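 Interpretation: 100, growth as untreated; towards 0, rising growth inhibition; 0, no net growth; 0 to -100, cell death. Compounds scoring below 10 were considered active.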 Active and inactive are the calls of the source.

How the values were obtained:
Test in all cases: NCI-60 one-dose screen, 48 h (100 = growth as untreated, 0 = no growth, -100 = all killed)
Settings in all cases: 10 µM unless noted
HCT-15 colon = test system: HCT-15 colon
HT29 colon = test system: HT29 colon
SNB-19 CNS = test system: SNB-19 CNS
U251 CNS = test system: U251 CNS
PC-3 prostate = test system: PC-3 prostate
SK-MEL-5 melanoma = test system: SK-MEL-5 melanoma
UACC-62 melanoma = test system: UACC-62 melanoma
LOX IMVI melanoma = test system: LOX IMVI melanoma
SK-MEL-28 melanoma = test system: SK-MEL-28 melanoma
EKVX NSCLC = test system: EKVX NSCLC
SN12C renal = test system: SN12C renal
UO-31 renal = test system: UO-31 renal
TK-10 renal = test system: TK-10 renal
ACHN renal = test system: ACHN renal
A498 renal = test system: A498 renal
MOLT-4 leukemia = test system: MOLT-4 leukemia
SK-MEL-2 melanoma = test system: SK-MEL-2 melanoma
CAKI-1 renal = test system: CAKI-1 renal
CCRF-CEM leukemia = test system: CCRF-CEM leukemia

Measured: growth

COc1cccc(-c2cc3c(O)cc(C#N)cc3[nH]2)c1
inactive: HCT-15 colon 80.9% | HT29 colon 94.6% | SNB-19 CNS 93.1% | U251 CNS 85.3% | PC-3 prostate 81.8% | SK-MEL-5 melanoma 82.1% | UACC-62 melanoma 70.9% | LOX IMVI melanoma 92.4% | SK-MEL-28 melanoma 97.8% | EKVX NSCLC 77.8% | SN12C renal 66.1% | UO-31 renal 106% | TK-10 renal 97.9% | ACHN renal 87.6% | A498 renal 71.7% | MOLT-4 leukemia 81.8%

CCCCCCCC[C@@H](O)CC(=O)N[C@@H](CC(N)=O)C(=O)N[C@@H](CCC(N)=O)C(=O)N[C@@H](CC(=O)c1cc(C)cc(O)c1C(=O)c1c(O)cccc1O)CC(C)C
inactive: HCT-15 colon 45.6% | SNB-19 CNS 23.8% | PC-3 prostate 10.8% | SK-MEL-5 melanoma 16.1% | LOX IMVI melanoma 12.5% | SK-MEL-2 melanoma 51.9% | EKVX NSCLC 61.1% | SN12C renal 25.4% | UO-31 renal 63.2% | ACHN renal 31.9% | CAKI-1 renal 40.6% | CCRF-CEM leukemia 11.6% | MOLT-4 leukemia 14%
active: HT29 colon 2.56% | U251 CNS 4.49% | UACC-62 melanoma 0.947% | TK-10 renal -6.12% | A498 renal -3.25%

COc1cccc(/C=C/C(=O)Nc2cc(OC)c3c(c2)OCO3)c1
inactive: HCT-15 colon 101% | HT29 colon 92.1% | SNB-19 CNS 96.7% | U251 CNS 91.3% | PC-3 prostate 97.8% | SK-MEL-5 melanoma 94.1% | UACC-62 melanoma 92% | LOX IMVI melanoma 95.8% | SK-MEL-28 melanoma 114% | EKVX NSCLC 92.4% | SN12C renal 93.8% | UO-31 renal 101% | TK-10 renal 98.4% | ACHN renal 102% | CAKI-1 renal 93.7% | A498 renal 69.5% | MOLT-4 leukemia 89.5%

COc1ccc(NC(=O)c2cc(OC)c(OC)c(OC)c2)cc1O
inactive: HCT-15 colon 35% | HT29 colon 10.7% | SNB-19 CNS 52.1% | U251 CNS 40.4% | PC-3 prostate 25.9% | SK-MEL-5 melanoma 22.8% | UACC-62 melanoma 30.8% | LOX IMVI melanoma 43.3% | SK-MEL-28 melanoma 56% | EKVX NSCLC 97.1% | SN12C renal 43.4% | UO-31 renal 66.8% | TK-10 renal 88.9% | ACHN renal 57.6% | CAKI-1 renal 46.8% | A498 renal 46% | MOLT-4 leukemia 64.4%
